# Results taken from PubChem BioAssay (NCATS).
# Several values for one entry are separate records, joined by “and”; a condition that tells them apart may be missing. Equal values may be shown once. Values without a mark were called inactive. Inconclusive results are not listed. Entries that show only a call come without a potency. Activity calls are given as the source filed them. Calls come from the whole dose curve; as a rule, active = well fitted curve in the direction sought with a large enough effect; inconclusive = small, poorly fitted or top-dose-only effect, or another doubt; inactive = no such curve, though single readings can be large; an effect the other way counts as inactive or inconclusive.
# Tests used:
# [1] = Primary qHTS for inhibitors of nuclear receptor binding SET domain protein 2 (NSD2) in an RCH-ACV wild type WT cells (2C) (AID 1645877); note: nearly all actives have a fitted effect of over 70% in size; note: potency is the fitted concentration of half-maximal effect
# [2] = biological target: Glutathione peroxidase 1 (Homo sapiens) (UniProt P07203); assay: Primary qHTS Assay for Inhibitors of Recombinant Selenoprotein Glutathione Peroxidase 1 (GPX1) (AID 1845191); note: nearly all actives have a fitted effect of over 65% in size
# Sequence of Glutathione peroxidase 1 (Homo sapiens) (P07203 whole entry, looked up): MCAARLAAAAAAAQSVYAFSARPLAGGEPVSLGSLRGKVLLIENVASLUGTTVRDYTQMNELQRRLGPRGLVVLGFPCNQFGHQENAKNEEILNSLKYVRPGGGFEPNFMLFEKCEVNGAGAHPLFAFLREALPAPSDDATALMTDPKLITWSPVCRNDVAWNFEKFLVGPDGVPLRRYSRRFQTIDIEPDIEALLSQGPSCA
# Outline: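 GR-coupled readout: NADPH consumption tracked by fluorescence, ex 340/em 450 nm, at t=0 and after 15 min at RT. Final mix 10 nM GPX1, 1 mM GSH, 0.5 mM CHP, 0.5 mM NADPH, 100 nM GR, 0.01% BSA, following 30 min enzyme–compound preincubation.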
# [3] = biological target: Phospholipid hydroperoxide glutathione peroxidase GPX4 (Homo sapiens) (UniProt P36969); assay: Primary qHTS Assay for Inhibitors of Recombinant Selenoprotein Glutathione Peroxidase 4 (GPX4) (AID 1845192); note: nearly all actives have a fitted effect of over 65% in size; for activity change, negative = inhibition: series mostly up to about 50 µM
# Sequence of Phospholipid hydroperoxide glutathione peroxidase GPX4 (Homo sapiens) (P36969 whole entry, looked up): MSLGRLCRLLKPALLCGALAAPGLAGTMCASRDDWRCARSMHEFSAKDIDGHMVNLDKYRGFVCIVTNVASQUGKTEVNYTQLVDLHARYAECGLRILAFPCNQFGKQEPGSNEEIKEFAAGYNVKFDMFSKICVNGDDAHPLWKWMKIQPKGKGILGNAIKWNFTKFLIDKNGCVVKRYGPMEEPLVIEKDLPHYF
# Outline: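 Steps: GPX4 plus compound, 30 min RT; add GR/GSH/NADPH master mix; start with cumene hydroperoxide; read 340/450 nm fluorescence at 0 and 15 min. Finals were 200 nM GPX4, 1 mM GSH, 0.5 mM CHP, 0.5 mM NADPH, 100 nM GR.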
# [4] = Primary fluorescence-based thiol-reactive (MSTI) qHTS assay for identification of artifact compounds. (AID 1845221);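 note: series mostly up to about 54 µM; thiol-reactive compounds lower the probe fluorescence signal; nearly all actives have a fitted effect of over 65% in size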
# Outline: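 A multi-concentration qHTS design tested compounds against 4 uM MSTI, pH 7.4 phosphate-buffered saline. Plates were protected from light for 1 h at room temperature before imaging fluorescence.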
# [5] = test system: Nanoluciferase (engineered Oplophorus gracilirostris luciferase); assay: Primary Nanoluciferase (NLuc) qHTS assay for identification of artifact compounds. (AID 1845222);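 note: NLuc secreted into diluted conditioned medium of S16 cells; series mostly up to about 54 µM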
# Outline: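 qHTS format, against NLuc in S16 cell-conditioned medium. Nano-Glo substrate 1:100 was added after 15 min at room temperature. Luminescence was taken after a further 5 min.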
# [6] = Primary redox qHTS assay for identification of artifact compounds. (AID 1845223)
# Outline: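 Redox-cycling detection via DTT (250 uM final) oxidation coupled to Amplex Red (25 uM)/HRP (250 mU/mL) in HBSS. 15 min preincubation plus 30 min after DTT, room temperature. Ex/Em 525/598 nm; 4-parameter Hill fit against DMSO and 10 uM DA3003.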
# [7] = biological target: Luciferin 4-monooxygenase (Photinus pyralis) (UniProt P08659); assay: Primary firefly luciferase (FLuc) qHTS assay for identification of artifact compounds. (AID 1845220); note: nearly all actives have a fitted effect of over 60% in size; for activity change, negative = inhibition: series mostly up to about 54 µM
# Outline: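 Titrated compounds were incubated 15 min at RT, protected from light, with luciferin and ATP at 10 uM; reaction started with 10 nM FLuc, luminescence imaged at 5 min, and concentration-response fitted by Hill equation.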
smiles,measurement,setting,value
C=C1C(=O)O[C@@H]2C[C@H](C)[C@@]3(O)C=C(C(C)=O)[C@]4(CC3C[C@H]12)C(=O)O[C@H]1C[C@@H](C)C(CCC(C)=O)=CC[C@H]14 (stereo partly drawn),Potency,[1],8.93 µM (active)
same,Potency,[2],inactive
same,Potency,[3],inactive
same,Potency,[4],inactive
same,Potency,[5],inactive
same,Potency,[6],inactive
C=C1C[C@]23C[C@H]1CC[C@H]2[C@]1(C)CCC[C@@](C)(C(=O)O)[C@H]1[C@@H]3C(=O)O,Potency,[1],inactive
same,Potency,[2],inactive
same,Potency,[3],inactive
same,Potency,[4],inactive
same,Potency,[5],inactive
C(#Cc1nc2ncccc2nc1OCCN1CCCC1)c1ccccc1,Potency,[1],2.3 µM (active)
same,Potency,[2],inactive
same,Potency,[3],inactive
same,Potency,[4],inactive
same,Potency,[5],inactive
CCN1CCN(Cc2ccc(NC(=O)c3ccc(C)c(/C=C/c4cnc5[nH]ccc5c4OC)c3)cc2C(F)(F)F)CC1,Potency,[1],230 nM (active) and 1.18 µM (active)
same,Potency,[2],inactive
same,Potency,[3],inactive
same,Potency,[4],inactive
same,Potency,[5],inactive
same,Potency,[6],inactive
CC/C=C\CCO[C@@H]1O[C@H](CO[C@@H]2OC[C@H](O)[C@H](O)[C@H]2O)[C@@H](O)[C@H](O)[C@H]1O,Potency,[1],inactive
same,Potency,[2],inactive
same,Potency,[3],inactive
same,Potency,[7],inactive
same,Potency,[5],inactive
same,Potency,[6],inactive
COC(=O)C1=CO[C@@H](O[C@@H]2O[C@H](CO)[C@@H](O)[C@H](O)[C@H]2O)[C@H]2[C@@H]1C=C[C@@]21C=C([C@H](C)O)C(=O)O1,Potency,[1],inactive
same,Potency,[2],inactive
same,Potency,[3],inactive
same,Potency,[7],inactive
same,Potency,[5],inactive
same,Potency,[6],inactive
CC1OC(OC2C(OC3C(O[C@H]4CC[C@@]5(C)C(CC[C@]6(C)C5C(=O)C=C5C7CC(C)(C)CC(O)[C@]7(C)CC[C@]56C)C4(C)C)OC(C(=O)O)C(O)C3O)OCC(O)C2O)C(O)C(O)C1O (stereo partly drawn),"activity change, negative = cell killing",[1],0.842% [at 9.23 µM]
same,Potency,[2],inactive
same,Potency,[3],inactive
same,"activity change, negative = inhibition",[7],2.88% [at 11.6 µM]
same,"activity, negative = inhibition",[5],-14.3% [at 11.6 µM]
same,redox activity (% of DA3003),[6],2.04% [at 11.5 µM]
CC(C)(O)/C=C/C1=CC(=O)[C@@](C)(O)C[C@H]1O,Potency,[1],inactive
same,Potency,[2],inactive
same,Potency,[3],inactive
same,Potency,[7],inactive
same,Potency,[5],inactive
same,Potency,[6],inactive
CC1(C=O)CC[C@]2(C(=O)O[C@@H]3O[C@H](CO)[C@@H](O)[C@H](O)[C@H]3O)CC[C@]3(C)C(=CCC4[C@@]5(C)C[C@H](O)[C@H](O[C@@H]6OC[C@@H](O)[C@H](O)[C@H]6O)[C@@](C)(CO)C5CC[C@]43C)C2C1 (stereo partly drawn),"activity change, negative = cell killing",[1],-3.33% [at 9.23 µM]
same,Potency,[2],inactive
same,Potency,[3],inactive
same,"activity change, negative = thiol reactive",[4],182% [at 11.5 µM]
same,"activity, negative = inhibition",[5],2.01% [at 11.6 µM]
same,redox activity (% of DA3003),[6],8.25% [at 11.5 µM]
O=C1NC(Cc2c[nH]c3ccccc23)C(=O)NC1Cc1c[nH]c2ccccc12 (stereo not drawn),Potency,[1],inactive
same,Potency,[2],inactive
same,Potency,[3],inactive
same,Potency,[7],inactive
same,Potency,[5],inactive
same,Potency,[6],inactive
COC(=O)CC(C)(O)CC(=O)OCc1ccc(O[C@@H]2O[C@H](CO)[C@@H](O)[C@H](O)[C@H]2O)cc1 (stereo partly drawn),Potency,[1],inactive
same,Potency,[2],inactive
same,Potency,[3],inactive
same,Potency,[7],inactive
same,Potency,[5],inactive
same,Potency,[6],inactive
CC[C@H]1OC(=O)[C@H](C)[C@@H](O[C@H]2C[C@@](C)(OC)[C@@H](O)[C@H](C)O2)[C@H](C)[C@@H](O[C@@H]2O[C@H](C)C[C@H](N(C)C)[C@H]2O)[C@](C)(O)C[C@@H](C)C(=O)[C@H](C)[C@H]2OC(=O)O[C@@]21C,Potency,[1],inactive
same,Potency,[2],inactive
same,Potency,[3],inactive
same,Potency,[7],inactive
same,Potency,[5],inactive
same,Potency,[6],inactive
COC(=O)C[C@H]1C(C)(C)[C@H](OC(C)=O)C2CC3=C4CC(=O)O[C@@H](c5ccoc5)[C@]4(C)CCC3[C@@]1(C)C2=O (stereo partly drawn),Potency,[1],inactive
same,Potency,[2],inactive
same,Potency,[3],inactive
same,Potency,[7],inactive
same,Potency,[5],inactive
same,Potency,[6],inactive
COc1cc(-c2ncn(/C=C\C(=O)OC(C)C)n2)cc(C(F)(F)F)c1,Potency,[1],0.129 µM (active)
same,Potency,[2],inactive
same,Potency,[3],inactive
same,Potency,[4],inactive
same,Potency,[5],inactive
COc1ncc(Nc2ncc([C@@H](C)N3CCN(S(C)(=O)=O)CC3)cc2-c2nc(C)nc(N)n2)cc1F,Potency,[1],0.0205 µM (active)
same,Potency,[2],inactive
same,Potency,[3],inactive
same,Potency,[7],inactive
same,Potency,[5],inactive
same,Potency,[6],inactive
COc1cc([C@H]2c3cc(O)c(OC)cc3C[C@@H](CO[C@@H]3O[C@H](CO)[C@@H](O)[C@H](O)[C@H]3O)[C@@H]2CO)ccc1O,Potency,[1],inactive
same,Potency,[2],inactive
same,Potency,[3],inactive
same,Potency,[7],inactive
same,Potency,[5],inactive
same,Potency,[6],inactive
N[C@@]1(C(=O)O)CC[C@H]2[C@H](C(=O)O)[C@H]21,Potency,[1],inactive
same,Potency,[2],inactive
same,Potency,[3],inactive
same,Potency,[7],inactive
same,Potency,[5],inactive
same,Potency,[6],inactive
c1ccc(N2CCN(CCc3nn[nH]n3)CC2)cc1,Potency,[1],inactive
same,Potency,[2],inactive
same,Potency,[3],inactive
same,Potency,[7],inactive
same,Potency,[5],inactive
same,Potency,[6],inactive
CC(O)/C=C/C1C(C)C(O[C@@H]2O[C@H](CO)[C@@H](O)[C@H](O)[C@H]2O)C(O)CC1(C)C (stereo partly drawn),Potency,[1],inactive
same,Potency,[2],inactive
same,Potency,[3],inactive
same,Potency,[7],inactive
same,Potency,[5],inactive
same,Potency,[6],inactive
COc1cc(C)c(C(=O)O[C@H]2[C@@H](OC(C)=O)[C@H](n3ccc(=O)[nH]c3=O)O[C@@H]2CO)c(OC)c1,Potency,[1],inactive
same,Potency,[2],inactive
same,Potency,[3],inactive
same,Potency,[4],inactive
same,Potency,[5],inactive
O=C(OCC1=CC(O)C2C=CO[C@@H](O[C@@H]3O[C@H](CO)[C@@H](O)[C@H](O)[C@H]3O)C12)c1ccccc1 (stereo partly drawn),Potency,[1],inactive
same,Potency,[2],inactive
same,Potency,[3],inactive
same,Potency,[7],inactive
same,Potency,[5],inactive
same,Potency,[6],inactive
COc1c2c(c(C)c3c1C(=O)OC3)OC1(C)CC(O)C(C(C)(C)O)C(C)(CCC(=O)O)C1C2 (stereo not drawn),Potency,[1],inactive
same,Potency,[2],inactive
same,Potency,[3],inactive
same,Potency,[7],inactive
same,Potency,[5],inactive
same,Potency,[6],inactive
